# Records with an inconclusive call do not appear. A number with no mark means an inactive call. Calls come from the whole dose curve; as a rule, active = well fitted activation curve with a large enough effect in the signal ratio in the repeat runs (not every such curve was filed as active); inconclusive = weak or mixed curves, or effect the other way; inactive = flat fitted curve, though single readings scatter; the % refers to the signal ratio.
# Molecular target: Estrogen receptor beta (Homo sapiens) (UniProt Q92731)
# Assay: qHTS assay to identify small molecule agonists of the estrogen receptor beta (ER-beta) signaling pathway (AID 1259377)
# Details: ER-beta-UAS-bla HEK293T, beta-lactamase FRET ratio, 16 h; series mostly up to 92.4 µM; activation: at the top concentration
# Source text: U.S. Tox21 Program National Center for Advancing Translational Sciences [NCATS] NIH Chemical Genomics Center [NCGC] U.S. Environmental Protection Agency [EPA] National Institutes of Environmental Health Sciences [NIEHS] National Toxicology Program [NTP] U.S. Food and Drug Administration [FDA] Tox21 Assay Overview: Estrogen receptor (ER), a nuclear hormone receptor, plays an important role in development, metabolic homeostasis and reproduction. Two subtypes of ER, ER-alpha and ER-beta, have similar expression patterns with some uniqueness in both types. Endocrine disrupting chemicals (EDCs) and their interactions with steroid hormone receptors like ER causes disruption of normal endocrine function. To identify the compounds that activate ER signaling, an ER beta-UAS-bla GripTite cell line (Life technologies, Madison, WI, USA) containing a beta-lactamase reporter gene under the control of an Upstream Activator Sequence (UAS) was used to screen Tox21 10K compound library.
# Tox21 Assay Protocol Summary: ER-beta-UAS-bla HEK293T cells were dispensed at 2,000 cells/5 uL of assay medium containing 2% charcoal stripped FBS per well into black wall/clear-bottom 1536-well plates using a Multidrop Combi (ThermoFisher Scientific, Waltham, MA) dispenser. After the assay plates were incubated at a 37C and 5% CO2 for 6 hr, 23 nL of compounds dissolved in DMSO, positive controls or DMSO only was transferred to the assay plate by a Pintool station (Kalypsys, San Diego, CA). The plates were incubated at 37C and 5% CO2 for 16 hr. Then 1 uL of LiveBLAzerTM B/G FRET substrate was added using a BioRAPTR FRD (Flying Reagent Dispenser, Aurora Discovery, San Diego, CA). After the plates were incubated at room temperature for 2 hours, fluorescence intensity was measured by an Envision plate reader (PerkinElmer, Shelton, CT).
# % is set by controls: 0 for no effect and ±100 for the full control effect.
# Sequence of Estrogen receptor beta (Homo sapiens) (Q92731 whole entry, looked up): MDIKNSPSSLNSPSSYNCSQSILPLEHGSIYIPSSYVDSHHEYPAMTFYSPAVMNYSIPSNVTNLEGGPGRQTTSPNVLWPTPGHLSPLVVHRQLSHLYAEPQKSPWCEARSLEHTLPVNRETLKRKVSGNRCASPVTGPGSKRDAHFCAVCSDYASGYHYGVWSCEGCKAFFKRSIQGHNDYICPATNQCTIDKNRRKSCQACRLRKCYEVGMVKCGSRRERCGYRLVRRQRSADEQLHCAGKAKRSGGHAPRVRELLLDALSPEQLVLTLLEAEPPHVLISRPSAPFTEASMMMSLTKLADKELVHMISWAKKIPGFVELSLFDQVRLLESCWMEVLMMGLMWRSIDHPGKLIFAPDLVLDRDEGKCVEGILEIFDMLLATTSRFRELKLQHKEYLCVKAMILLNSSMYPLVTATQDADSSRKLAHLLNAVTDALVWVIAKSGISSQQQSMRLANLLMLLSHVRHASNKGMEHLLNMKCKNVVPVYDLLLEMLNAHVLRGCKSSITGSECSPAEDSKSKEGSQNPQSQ
row,Compound,activation
1,OC[C@H]1O[C@@H]2O[C@H]3[C@H](O)[C@@H](O)[C@@H](O[C@H]4[C@H](O)[C@@H](O)[C@@H](O[C@H]5[C@H](O)[C@@H](O)[C@@H](O[C@H]6[C@H](O)[C@@H](O)[C@@H](O[C@H]7[C@H](O)[C@@H](O)[C@@H](O[C@H]8[C@H](O)[C@@H](O)[C@@H](O[C@H]9[C@H](O)[C@@H](O)[C@@H](O[C@H]1[C@H](O)[C@H]2O)O[C@@H]9CO)O[C@@H]8CO)O[C@@H]7CO)O[C@@H]6CO)O[C@@H]5CO)O[C@@H]4CO)O[C@@H]3CO,0.126% [at 42.5 µM]
2,CC(C=O)Cc1ccc(C(C)C)cc1 (stereo not given),-0.0985%
3,C=CCn1c(=O)n([C@@H]2O[C@H](CO)[C@@H](O)[C@H]2O)c2nc(N)[nH]c(=O)c21,5.91% [at 42.5 µM]
4,C1=C\CC/C=C\CC/C=C\CC/1,1.1%
5,Cc1c(C)n(CCN(C)C)c2ccc(C(=O)OCCN(C)C)cc12,-1.16% [at 42.5 µM]
6,CC(C)[N+](C)(C)CC(O)COc1cccc2ccccc12 (stereo not given),2.33% [at 42.5 µM]
7,CCCCN(CCO)CCO,2.81%
8,COc1ccc(NC(C)=O)cc1,10.9%
9,CC12CCC(CC1=O)C2(C)C (stereo not given),1.39%
10,O=S(=O)(c1cccc2cnccc12)N1CCCNCC1,0.171% [at 42.5 µM]
11,OCc1ccccn1,-2.04% [at 42.5 µM]
12,CCCc1ccccc1O,1.72%
13,NC(N)=NS(=O)(=O)c1ccc(N)cc1,0.853% [at 42.5 µM]
14,CC(=O)N[C@@H](CCC(N)=O)C(=O)O,-0.0286% [at 42.5 µM]
15,Nc1cc(N)cc(C(=O)O)c1,-1.99%
16,COC(=O)CCCC(=O)O,1.01%
17,CCC(C)(C)C1CCC(OC)CC1 (stereo not given),-1.6%
18,CC(C)(C)C(=O)/C=C/c1ccc(Cl)cc1,1.6%
19,Cn1cnc2c(=O)[nH]c(N)nc21,-0.28%
20,C=CCOCC(O)CS(=O)(=O)O (stereo not given),-2.84%

row,Compound,activation
1,O=C(O)C(O)[C@H](O)[C@@H](O)[C@H](O)[C@H](O)CO (stereo not given in full),0.502%
2,O=c1[nH]c2ccccc2c(=O)n1CCCl,5.05% [at 42.5 µM]
3,CN1[C@@H]2CC[C@H]1CC(NC(=O)n1c(=O)[nH]c3ccccc31)C2 (stereo not given in full),0.818% [at 42.5 µM]
4,FC(F)(F)C(F)(F)C(F)(F)C(F)(F)C(F)(F)C(F)(F)C(F)(F)C(F)(F)C(F)(F)C(F)(F)F,-4.79% [at 8.39 µM]
5,CN(C)C(=O)Nc1ccccc1,0.0768%
6,CC/C=C\C#N,0.447%
7,O=C(CCOCCOCCOCCOCCC(=O)Nc1c(I)cc(I)c(C(=O)O)c1I)Nc1c(I)cc(I)c(C(=O)O)c1I,0.43% [at 42.5 µM]
8,CCN1CCN(c2cc3c(cc2F)c(=O)c(C(=O)O)cn3C2CC2)CC1,0.681% [at 42.5 µM]
9,NCC[C@H](O)C(=O)N[C@@H]1C[C@H](N)[C@@H](O[C@H]2O[C@H](CN)[C@@H](O)[C@H](O)[C@H]2O)[C@H](O)[C@H]1O[C@H]1O[C@H](CO)[C@@H](O)[C@H](N)[C@H]1O,0.597% [at 0.348 µM]
10,OCC(O)[C@@H](O)[C@H](O)[C@H](O)CO[C@H]1O[C@H](CO)[C@@H](O)[C@H](O)[C@H]1O (stereo not given in full),-0.718%
11,CCCCCOC(=O)Nc1nc(=O)n([C@@H]2O[C@H](C)[C@@H](O)[C@H]2O)cc1F,3.34% [at 42.5 µM]
12,N#CCN(CC#N)CCN(CC#N)CC#N,0.214%
13,O=C(O)c1cccc(C(=O)O)n1,8.2%
14,CC(C)COC(=O)C(C)C,1.52%
15,CC(C)(O)Cc1ccccc1,0.0374%
16,CC(O)CN(CCCN(C)C)CCCN(C)C (stereo not given),-0.582%
17,CCn1cc(C(=O)O)c(=O)c2cc(F)c(N3CCN(C)CC3)cc21,2.22% [at 19 µM]
18,CN(C)C(=O)C(CCN1CCC(O)(c2ccc(Cl)cc2)CC1)(c1ccccc1)c1ccccc1,-6.28% [at 42.5 µM]
19,CCCCCC[C@@H](CCC)C(=O)O,-4.45% [at 42.5 µM]
20,CCN1CCCC(OC(=O)C(c2ccccc2)c2ccccc2)C1 (stereo not given),2.44% [at 42.5 µM]

# Source: PubChem BioAssay (Tox21)
